The text below walks through data of PubChem BioAssay AID1903 (Southern Research Specialized Biocontainment Screening …, 2009).

The term inhibition denotes the drop in the measured response relative to a control, in per cent.

Structures are written as SMILES. In all, about 310,000 compounds went through this assay and about 1,200 (0.39%) were called active. A selection follows. Entries with a potency or affinity are not part of this list. Values without a mark were called inactive. No rule for the calls is given here.

The target of the test is Large T antigen (Simian virus 40) (UniProt P03070). Put plainly: SV40 large T antigen inhibitors, biochemical (AID 1903). The conditions noted are these: SV40 large T antigen ATPase/helicase inhibition assay; at 20 µM; stronger effect = higher value.
Large T antigen (Simian virus 40), sequence (P03070 whole entry, looked up): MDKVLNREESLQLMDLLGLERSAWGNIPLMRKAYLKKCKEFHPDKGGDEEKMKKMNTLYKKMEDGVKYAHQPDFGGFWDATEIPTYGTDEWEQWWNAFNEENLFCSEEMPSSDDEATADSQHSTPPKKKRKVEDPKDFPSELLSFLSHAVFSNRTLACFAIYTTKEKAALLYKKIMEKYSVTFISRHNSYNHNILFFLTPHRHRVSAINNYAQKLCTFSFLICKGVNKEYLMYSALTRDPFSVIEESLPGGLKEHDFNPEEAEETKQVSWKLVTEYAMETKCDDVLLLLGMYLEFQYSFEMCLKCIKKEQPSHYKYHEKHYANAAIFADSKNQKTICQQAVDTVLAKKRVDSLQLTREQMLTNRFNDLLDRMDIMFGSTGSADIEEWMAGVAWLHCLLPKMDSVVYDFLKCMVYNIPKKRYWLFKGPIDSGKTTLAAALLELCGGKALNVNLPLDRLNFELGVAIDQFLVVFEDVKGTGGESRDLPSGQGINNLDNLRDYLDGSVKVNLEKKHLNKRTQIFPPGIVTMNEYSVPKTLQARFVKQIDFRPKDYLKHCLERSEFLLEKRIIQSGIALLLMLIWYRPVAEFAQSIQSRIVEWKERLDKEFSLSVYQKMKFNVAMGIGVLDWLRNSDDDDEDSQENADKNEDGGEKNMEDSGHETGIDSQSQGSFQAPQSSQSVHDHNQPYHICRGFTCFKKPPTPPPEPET
`CC(=O)N/C(=C\c1ccc(F)cc1)C(=O)NC(C(=O)O)C(C)C` (stereo unspecified): the inhibition was 0.16%.
With `O=c1cc(O)nc(SCc2ccccc2)n1-c1ccc(Cl)cc1`, the inhibition was 7.14%.
The value for `COc1ccc(NC(=O)CC2SC(=NCc3ccccc3OC)NC2=O)cc1` (stereo unspecified) was 0.11%; that for `COc1ccc(NC(=O)CSc2nnc(CC(=O)Nc3ccc(F)cc3)n2C)cc1` was 6.25%.
To `O=C(COC(=O)C1CCCN1C(=O)C12CC3CC(CC(C3)C1)C2)c1ccc(Br)cc1` (stereo unspecified) belongs 3.8%.
To `Cc1occc1C(=O)N1CCCC(N2CCN(c3ccccc3F)CC2)C1` (stereo unspecified) belongs 7.6%; to `O=C(NCC1CC1)[C@]1(C(F)(F)F)C[C@H](CCC2CCCCC2)CCCO1`, 2.31%; to `Fc1ccc(-c2nnc(CSc3nnc4ccccn34)o2)cc1`, 14.8%.
For `O=c1cc(-c2ccc(O)cc2)oc2cc(O[C@@H]3O[C@H](CO)[C@@H](O)[C@H](O)[C@H]3O[C@@H]3OC[C@](O)(CO)[C@H]3O)cc(O)c12`, the inhibition is 8.96%.
Turning to `CC(=O)Cc1cc(=O)c2c(C)cc(O)c(C3OC(CO)C(O)C(O)C3O)c2o1` (stereo unspecified), the inhibition was 5.68%.
The value for `O=c1cc(-c2ccc(O)cc2)oc2c(C3O[C@H](CO)[C@@H](O)[C@H](O)[C@H]3O)c(O)cc(O)c12` (stereo partly specified) was 26%.
To `COc1c(O)cc2c(c1O)C1OC(CO)C(O)C(O)C1OC2=O` (stereo unspecified) belongs 2.96%.
The value for `O=c1cc(-c2ccc(O)cc2)oc2c(C3OCC(O)C(O)C3O)c(O)c(C3OC(CO)C(O)C(O)C3O)c(O)c12` (stereo unspecified) was 45.1%.
As for `O=c1c(-c2ccc(O)cc2)coc2c(C3O[C@H](CO)[C@@H](O)[C@H](O)[C@H]3O)c(O)ccc12` (stereo partly specified), the inhibition was 24.2%.
The value for `O=C(O)C1OC(Oc2cc3oc(-c4ccccc4)cc(=O)c3c(O)c2O)C(O)C(O)C1O` (stereo unspecified) was 17.2%.
In the case of `O=c1cc(-c2ccc(O)cc2)oc2c([C@@H]3O[C@H](CO)[C@@H](O)[C@H](O)[C@H]3O)c(O)c([C@@H]3O[C@H](CO)[C@@H](O)[C@H](O)[C@H]3O)c(O)c12`, the inhibition was 7.48%.
To `CC(O)CNCCOc1ccccc1-c1ccccc1` (stereo unspecified) belongs 8.76%; to `CCOC(=O)CN1C(=O)NC(C)(c2ccc(OC(F)F)cc2)C1=O` (stereo unspecified), 11.6%; to `CCC1(C)N=c2c(c(=O)n(C)c(=O)n2C)=NO1` (stereo unspecified), 2.8%.
To `CC(C)CN1C(=O)NC2(CCCc3ccccc32)C1=O` (stereo unspecified) belongs 25%; to `COc1ccc(/C=C(/NC(=O)c2ccc(C)cc2)C(=O)NCC2CCCO2)cc1` (stereo unspecified), 9.41%.
As for `CCOC(=O)Nc1nc(-c2ccccc2)c(C(=O)c2ccccc2)s1`, the inhibition was 10%.
With `c1ccc(C2[C@H]3CN(Cc4cccnc4)[C@H](c4ccccc4)C34CC2(c2cccnc2)C4)cc1` (stereo partly specified), the inhibition is 5.83%.
To `CCOC(=O)CSc1ncnc2c1cnn2-c1ccc(Cl)cc1` belongs 2.59%.
The value for `COC(=O)c1nn(-c2ccccc2)c(Cl)c1/C=N/OCc1c(Cl)cccc1Cl` was 6.28%; that for `COc1cc2c(cc1OC)CC(=O)N(C)CC2` was -0.375%; that for `COc1cc2c(cc1OC)CN(Cc1ccccc1)CC2` was 4.34%.
The value for `COc1cc(NC(=O)CN2CCCCC2C)c(C)cc1[N+](=O)[O-]` (stereo unspecified) was -0.94%; that for `Nn1c(SCC(=O)NC(=O)NCc2ccco2)nnc1-c1ccc(OC(F)F)cc1` was 19.9%; that for `Cc1ccc(Nc2n[nH]c(C)c2[N+](=O)[O-])cc1C` was 4.58%.
In the case of `Cc1ccc(Nc2n[nH]c(C)c2[N+](=O)[O-])cc1`, the inhibition was -4.15%.
To `O=C(NC1CCN(C(=O)Nc2ccc(F)cc2)CC1)c1ccc(F)cc1` belongs -6.41%; to `O=C(O)c1cc(S(=O)(=O)O)ccc1O`, -2.3%.
The value for `CC1=C/C(=C(\c2ccc(O)c(C)c2)c2ccccc2S(=O)(=O)O)C=CC1=O` was 1.87%.
To `O=C(NCC(c1cccs1)N1CCOCC1)c1ccc(Cl)cc1` (stereo unspecified) belongs 20.7%; to `S=C(Nc1ccc(Nc2ccccc2)cc1)N1CCN(c2ncccn2)CC1`, 26.2%.
Consider `COc1cc2c(cc1OC)C(Cc1ccc(O)cc1)NCC2` (stereo unspecified), for which the inhibition was 70.4%.
On to `COc1cc2c(cc1O)C(Cc1ccc(O)cc1)NCC2` (stereo unspecified), for which the inhibition is 14.4%.
To `c1ccc(CCc2nn3c(Cn4nnc5ccccc54)nnc3s2)cc1` belongs -1.97%; to `O=C1c2ccccc2CCCC12N=NCC2c1cccc2ccccc12` (stereo unspecified), -6.72%; to `Cc1ncc(CO)c(/C=N/NC(=O)c2ccc(Br)cc2)c1O`, 3.1%.
To `Cc1ncc(CO)c(/C=N/NC(=O)c2ccc(O)cc2)c1O` belongs 4.85%; to `O=C1C(Cc2ccccc2)Nc2ncnc(N3CCCCC3)c2N1Cc1ccc(Cl)cc1` (stereo unspecified), 23.8%.
The value for `Oc1ccc(C2=NNC(c3ccc(O)cc3)=NN2)cc1` was 6.31%.
Consider `Oc1ccc(-c2cccc(-c3ccc(O)cc3)n2)cc1`, for which the inhibition is 24.3%.
With `C=CS(=O)(=O)c1sc(Cl)c(N2CCOCC2)c1[N+](=O)[O-]`, the inhibition is 28.6%.
The value for `C=CSc1sc(Cl)c(N2CCOCC2)c1[N+](=O)[O-]` was 15.5%; that for `Cc1nc(-c2ccc(C(=O)Nc3cccc(Br)c3)cc2)cs1` was 5.4%.
The value for `O=C(O)c1cn(CCOc2ccccc2Cl)c2ccccc12` was -2.87%.
The value for `CCNC(=O)NC(=O)CN(C)c1ccccc1` was 1.38%.
Regarding `COc1ccc(N(CC(=O)Nc2cc(C)on2)S(=O)(=O)c2cc(C)ccc2C)cc1`, the inhibition is -9.08%.
To `Cc1cccc(N=Nc2cnc(N)s2)c1` belongs 14.7%.
With `COc1cc(C(=O)O)ccc1Cl`, the inhibition was 8.61%.
The value for `COc1ccc(/C=C/C(=O)N(Cc2ccccc2)c2ccccn2)cc1OC` was -1.52%.
To `O=C(/C=C/c1c(F)cccc1Cl)Nc1nc2ccccc2[nH]1` belongs 9%; to `COc1ccc2cc(C(=O)CS(=O)(=O)c3ccccc3)c(=O)oc2c1`, 3.93%.
With `O=C(CS(=O)(=O)c1ccccc1)c1cc2ccccc2oc1=O`, the inhibition is 32.7%.
The value for `Cc1cc(NC(=O)c2nn3cccnc3c2Cl)no1` was 4.99%; that for `Clc1ccc(-c2cnc3ccccc3n2)cc1` was 5.89%.
To `CN1C(=O)[C@@H]2C[C@@]3([C@@]45C[C@H]6C(=O)N(C)[C@@H](Cc7ccccc7)C(=O)N6[C@@H]4Nc4ccccc45)c4ccccc4N[C@H]3N2C(=O)[C@@H]1Cc1ccccc1` belongs 4.57%; to `O=Cc1cn(CCC(=O)O)nc1-c1cccc(Cl)c1`, 7.59%.
Consider `O=C(O)CCn1cc(/C=C2\SC(=S)NC2=O)c(-c2ccccc2)n1`, for which the inhibition is 1.75%.
Consider `COc1ccc(C2(C(=O)Nc3cc(C)on3)CCOCC2)cc1`, for which the inhibition is 0.88%.
Take `O=C(O)c1cccc(Cn2c(Cl)c(/C=N/Nc3ccccc3)sc2=O)c1`: the inhibition was 29.6%.
The value for `O=C(O)c1cccc(Cn2c(Cl)c(/C=N/NC(=O)c3ccccc3)sc2=O)c1` was 7.08%; that for `CCC(C(=O)NC1CCCCCC1)n1nc(C)c2c(C)n(-c3ccccc3)nc2c1=O` (stereo unspecified) was 8.34%.
In the case of `COC(=O)c1ccc(NC(=O)CN(C2CCCCC2)S(C)(=O)=O)cc1`, the inhibition is -3.48%.
The value for `Cc1ccc([N+](=O)[O-])cc1N` was -1.11%; that for `Cc1cc([N+](=O)[O-])ccc1N` was 6.27%.
As to `Cc1ccc(CN2CCN(C/C=C/c3ccc(F)cc3)CC2CCO)o1` (stereo unspecified), the inhibition is 19.4%.
To `Cc1sc2ncn(CC(=O)NCc3ccco3)c(=O)c2c1-c1ccc(F)cc1` belongs 14.3%.
`Cc1ccc(C(=O)N2CC(C)SC2=Nc2cccc(S(=O)(=O)N(C)C)c2)cc1` (stereo unspecified): the inhibition was 18.9%.
To `COc1ccc(/C=N/N2C(=O)CSC2=S)cc1Br` belongs 33.2%; to `CCN=C1S/C(=C\c2cc(Br)c(O)c(OC)c2)C(=O)N1CC`, 25.1%; to `COc1cc(/C=N/N2C(=O)CSC2=S)ccc1O`, 37.9%.
To `CCN=c1scc(C)n1/N=C/c1ccc(O)c(O)c1O` belongs 9.52%; to `COc1cc(/C=N/Nc2cccc(C)c2)cc(Br)c1O`, 13.3%; to `CCN=c1scc(C)n1/N=C/c1ccsc1`, 12.1%.
To `COc1cc(/C=N/n2c(C3CCCCC3)n[nH]c2=S)cc(Br)c1O` belongs 12.8%.
For `COc1cc(/C=N/N2CCN(Cc3ccc(Cl)cc3)CC2)cc(Br)c1O`, the inhibition was 10.9%.
In the case of `COc1ccccc1NC(=O)c1sc2nc(N3CCOCC3)c3c(c2c1N)CCCC3`, the inhibition is 15.5%.
As to `S=c1[nH]nc(-c2ccccn2)n1/N=C/c1c(Cl)cccc1Cl`, the inhibition was 24.9%.
The value for `COc1ccccc1N1CCN(C(=O)/C=C/c2ccccc2)CC1` was 5.64%.
Turning to `COc1ccc(/C=C(/C#N)C(=O)Nc2ccc(C)cc2C)cc1C(=O)O`, the inhibition is 19.8%.
As to `COc1cc(NC(=O)C2=C(N3CCOCC3)/C(=C\c3ccc(Br)cc3)CC2)cc(OC)c1OC`, the inhibition was -0.46%.
Consider `O=C(Nc1ccccc1)c1cccc(S(=O)(=O)N2CCCCC2)c1`, for which the inhibition was 1.37%.
With `Cn1c2ccccc2c2n[nH]c(=S)nc21`, the inhibition was 14.8%.
On to `CCOC(=O)c1c(S(=O)(=O)NCc2ccc(OC)cc2)c(C)n(C)c1C`, for which the inhibition is 8.6%.
To `O=C(CSCC(=O)N1CCCCC1)OCC(=O)c1c[nH]c2ccccc12` belongs 7.84%.
On to `O=C(CSC1=NS(=O)(=O)c2ccccc2N1)NCCc1ccccc1`, for which the inhibition is 10.2%.
The value for `COc1cc(/C=N/NC(=O)CC2(C)OCCO2)cc(Br)c1O` was 18%; that for `CCCCCC(=O)N/N=C/c1cc(Br)c(O)c(OC)c1` was 24.7%.
To `COc1cc(/C=N/N=C/c2cc(OC)c(O)c(OC)c2)cc(OC)c1O` belongs 36.7%.
For the molecule `O=C1CSC(=S)N1/N=C/c1cc(Br)ccc1O`, the inhibition was 19.8%.
On to `O=C1CSC(=S)N1/N=C/c1ccc(Cl)c([N+](=O)[O-])c1`, for which the inhibition was 29.2%.
Consider `COc1cc(/C=N/N2C(C)CCCC2C)cc(Br)c1O` (stereo unspecified), for which the inhibition was 29.5%.
